Reference: PubChem BioAssay AID651551 (Sanford-Burnham Center for Chemical Genomics, 2012)

Molecular target: PEG-3 (UniProt Q6IN02)
Assay: GAPDH versus PEG-3 reporter suppression – cell-based, luminescence, counter-screen for PEG-3 promoter inhibitor project, SAR follow-up (AID 651551)
Settings: HeLa PEG-Prom / GAPDH luciferase reporter, 6 or 24 h, run 1, 24 h; at 99 µM (top of the series)

| SMILES | inhibition % (higher = more inhibition) [%] |
| --- | --- |
| Cc1cc(NC(=O)c2cccc(C)c2C)n(-c2nc3ccccc3[nH]2)n1 | 79.1 |
| Cc1ccc(Cl)cc1Nc1nc(-c2sc(NC(=O)c3ccco3)nc2C)cs1 | 24.5 |
| O=C(Nc1nc2ccccc2s1)c1nn(-c2ccccc2)c(=O)c2ccccc12 | -7.12 |
| Cc1cc(NC(=O)c2ccccc2)n(-c2nc3ccccc3n2C)n1 | 10.1 |
| Cc1nc(NC(=O)c2ccccc2)sc1-c1csc(Nc2ccccc2Cl)n1 | -64.6 |
| Cc1nc(NC(=O)c2ccccc2)sc1-c1csc(Nc2ccccc2)n1 | 73.4 |
| COc1ccccc1Nc1nc(-c2sc(NC(=O)c3ccco3)nc2C)cs1 | 18.8 |
| COc1ccc(-n2nc(C(=O)NCC(=O)Nc3ccc(OC)c(OC)c3)c3ccccc3c2=O)cc1 | 53.3 |
| COc1ccc(-n2nc(C(=O)NCC(=O)Nc3cc(OC)c(OC)c(OC)c3)c3ccccc3c2=O)cc1OC | 47.5 |
| COCCCNC(=O)c1ccc(Cn2c(=O)c3ccccc3n(Cc3ccccc3C#N)c2=O)cc1 | 54.2 |
| CCn1cc(C(=O)NCc2ccco2)c(=O)c2cc(S(=O)(=O)N3CCCC3)ccc21 | 47.5 |
| Cc1cc(NC(=O)c2ccccc2)n(-c2nc3ccccc3[nH]2)n1 | -6.81 |
| Cc1nc(NC(=O)c2ccccc2)sc1-c1csc(Nc2cccc(Cl)c2C)n1 | -27.2 |
| CCCn1nc(C(=O)Nc2nc3ccccc3s2)c2ccccc2c1=O | 33.1 |
| CCn1nc(C(=O)Nc2nc(-c3ccccn3)cs2)c2ccccc2c1=O | 49.2 |
| Cc1cc(NC(=O)c2ccccc2C(F)(F)F)n(-c2nc3ccccc3[nH]2)n1 | 93.5 |
| CCCn1nc(C(=O)Nc2nc(-c3ccccn3)cs2)c2ccccc2c1=O | 39.1 |
| Cc1cc(NC(=O)c2ccccc2C)n(-c2nc3ccccc3[nH]2)n1 | 47.5 |
| O=C(Nc1nccs1)c1nn(-c2ccccc2)c(=O)c2ccccc12 | 41.8 |
| COc1ccc(Cl)cc1Nc1nc(-c2sc(NC(=O)c3ccccc3)nc2C)cs1 | 44.2 |
| CCCn1nc(C(=O)Nc2nc(-c3ccncc3)cs2)c2ccccc2c1=O | 31.6 |
| COc1ccc(-n2nc(C(=O)NCC(=O)Nc3cccc(OC)c3)c3ccccc3c2=O)cc1 | 24.5 |
| O=C(Nc1nc(-c2ccccc2)cs1)c1nn(-c2ccccc2)c(=O)c2ccccc12 | 13 |
